In PubChem BioAssay (Tox21):
Inconclusive results are not listed. Calls of active or inactive are those of the source. Unless noted, the call rests on the fitted dose curve; in most records, active means well fitted curve in the direction sought with a large enough effect in the repeat runs; inconclusive means weak or mixed curves; inactive means no such curve, though single readings can be large; an effect the other way counts as inactive or inconclusive.

What was measured:
[1] = qHTS assay to identify small molecule antagonists of the thyroid receptor (TR) signaling pathway - cell viability counter screen (AID 743064); further: nearly all actives have a fitted effect of over 50% in size
Summary of the method: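 GH3.TRE-Luc rat pituitary cells carrying a TRE-luciferase reporter were treated with compound plus 1 nM T3 (final) for 23.5 h at 37 °C. Viability was then read in the same wells by CellTiter-Fluor fluorescence after a further 30 min.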

[2] = qHTS assay to identify small molecule antagonists of the thyroid receptor (TR) signaling pathway (AID 743065); further: series mostly up to about 70 µM; nearly all actives have a fitted effect of over 55% in size
Summary of the method: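 GH3.TRE-Luc rat pituitary cells carrying two TR response elements driving luciferase were plated for 4 h, given compound plus 1 nM T3 (final), and incubated 23.5 h at 37 C. ONE-Glo luminescence measured reporter inhibition; CellTiter-Fluor fluorescence tracked cytotoxicity.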

[3] = test system: thyroid hormone receptor (rat, GH3 cells); assay: qHTS assay to identify small molecule agonists of the thyroid receptor (TR) signaling pathway (AID 743066; calls by dose curve)
[4] = biological target: Estrogen receptor (Homo sapiens) (UniProt P03372); assay: qHTS assay to identify small molecule antagonists of the estrogen receptor alpha (ER-alpha) signaling pathway (AID 743069; active means well fitted curve in the direction sought with a large enough effect in the signal ratio in the repeat runs, not every such curve was filed as active; the % refers to the signal ratio)
Sequence of Estrogen receptor (Homo sapiens) (P03372 whole entry, looked up): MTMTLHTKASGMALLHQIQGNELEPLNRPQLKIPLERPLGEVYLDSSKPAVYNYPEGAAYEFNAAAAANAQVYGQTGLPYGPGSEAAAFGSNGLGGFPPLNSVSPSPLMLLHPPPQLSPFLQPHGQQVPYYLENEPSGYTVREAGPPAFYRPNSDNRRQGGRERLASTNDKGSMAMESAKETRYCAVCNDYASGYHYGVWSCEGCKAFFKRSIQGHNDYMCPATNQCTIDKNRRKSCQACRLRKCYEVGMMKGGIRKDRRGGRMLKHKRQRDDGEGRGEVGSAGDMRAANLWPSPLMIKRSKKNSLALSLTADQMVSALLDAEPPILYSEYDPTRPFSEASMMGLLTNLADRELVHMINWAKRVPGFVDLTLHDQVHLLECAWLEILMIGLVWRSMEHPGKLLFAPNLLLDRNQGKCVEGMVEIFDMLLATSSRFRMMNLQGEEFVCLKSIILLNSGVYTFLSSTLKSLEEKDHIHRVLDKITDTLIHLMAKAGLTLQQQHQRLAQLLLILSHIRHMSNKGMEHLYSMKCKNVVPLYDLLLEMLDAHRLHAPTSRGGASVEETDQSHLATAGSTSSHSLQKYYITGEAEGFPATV
Summary of the method: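 Estradiol-stimulated ER-alpha-UAS-bla HEK293 cells, 18 hr compound exposure at 37C. LiveBLAzer B/G substrate, 2 hr RT, fluorescence read.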

[5] = qHTS assay to identify small molecule antagonists of the estrogen receptor alpha (ER-alpha) signaling pathway - cell viability counter screen (AID 743074; calls by dose curve;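 further: HEK293 cells carrying ER-alpha-UAS-bla reporter stimulated with 17beta-estradiol; nearly all actives have a fitted effect of over 45% in size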)
[6] = biological target: Estrogen receptor (Homo sapiens) (UniProt P03372); assay: qHTS assay to identify small molecule agonists of the estrogen receptor alpha (ER-alpha) signaling pathway (AID 743075; calls by dose curve;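 further: HEK293 GripTite cells with ER-alpha and UAS-driven beta-lactamase reporter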)
[7] = biological target: Estrogen receptor (Homo sapiens) (UniProt P03372); assay: qHTS assay to identify small molecule agonists of the estrogen receptor alpha (ER-alpha) signaling pathway using the BG1 cell line (AID 743079); further: nearly all actives have a fitted effect of over 20% in size
[8] = qHTS assay to identify small molecule antagonists of the estrogen receptor alpha (ER-alpha) signaling pathway using the BG1 cell line (AID 743080; calls by dose curve;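 further: BG1 cells stimulated with 17beta-estradiol alongside compound; series mostly up to about 70 µM; nearly all actives have a fitted effect of over 25% in size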)
Summary of the method: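 Readout is ONE-Glo luminescence, taken 30 min at room temperature after reagent addition, preceded by a CellTiter-Fluor viability read; BG1-Luc-4E2 cells had received compound and 17beta-estradiol for 21.5 h at 37 C.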

[9] = qHTS assay to identify small molecule antagonists of the estrogen receptor alpha (ER-alpha) signaling pathway using the BG1 cell line - cell viability counter screen (AID 743081);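 further: compound given together with 17beta-estradiol as the ER stimulus; series mostly up to about 70 µM; nearly all actives have a fitted effect of over 45% in size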
Aromatase (Homo sapiens) = Aromatase (Homo sapiens) (UniProt P11511); assay: qHTS assay to identify aromatase inhibitors (AID 743083); further: series mostly up to about 70 µM; nearly all actives have a fitted effect of over 55% in size
Sequence of Aromatase (Homo sapiens) (P11511 whole entry, looked up): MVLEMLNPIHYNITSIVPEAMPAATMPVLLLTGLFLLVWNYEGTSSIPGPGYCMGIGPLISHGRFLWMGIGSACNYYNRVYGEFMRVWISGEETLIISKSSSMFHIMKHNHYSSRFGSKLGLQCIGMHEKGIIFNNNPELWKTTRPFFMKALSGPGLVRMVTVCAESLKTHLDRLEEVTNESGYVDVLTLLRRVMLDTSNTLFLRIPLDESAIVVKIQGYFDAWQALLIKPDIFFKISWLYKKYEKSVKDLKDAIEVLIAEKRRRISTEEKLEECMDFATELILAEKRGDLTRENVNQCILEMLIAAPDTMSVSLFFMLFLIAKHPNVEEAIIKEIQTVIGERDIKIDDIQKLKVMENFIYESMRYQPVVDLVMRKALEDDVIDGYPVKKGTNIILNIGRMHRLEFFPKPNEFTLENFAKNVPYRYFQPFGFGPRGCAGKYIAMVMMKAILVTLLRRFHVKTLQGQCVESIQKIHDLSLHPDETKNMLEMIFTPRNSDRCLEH

Measured: Potency

CO[Si](CCCCl)(OC)OC
inactive: all assays above

CCCCCC1Nc2cc(C(F)(F)F)c(S(N)(=O)=O)cc2S(=O)(=O)N1 (stereo not given)
inactive: all assays above

CCOC(=O)C(C)(C)C
inactive: all assays above

FC(F)(F)/C(=N\OCC1OCCO1)c1ccc(Cl)cc1
inactive: all assays above

CNC(=O)NC
inactive: all assays above

OC[C@@H](O)[C@H](O)[C@@H](O)[C@@H](O)CO
inactive: all assays above

CCCCCCCCOC(C)=O
inactive: all assays above

CC1=CC[C@H](CC=O)C1(C)C
inactive: all assays above

CCC(CO)CO
inactive: all assays above

C=C[Si](C)(C)O[Si](C)(C)C=C
inactive: all assays above

O=S1(=O)CCCC1
inactive: all assays above

CCOC(=O)CC#N
inactive: all assays above

COc1cccc2sc(N)nc12
inactive: all assays above

COC(=O)CCC(=O)O
inactive: all assays above

Cc1cccc(C(=O)O)c1[N+](=O)[O-]
inactive: all assays above

CO[Si](CCCS)(OC)OC
inactive: all assays above

Nc1cc(Cl)cc(S(=O)(=O)O)c1O
inactive: all assays above

CCCCCCCC/C=C\CCCCCCCC(=O)OC[C@@H](O)[C@H]1OC[C@H](O)[C@H]1O
inactive: all assays above

CC(C)C(=O)c1ccccc1
inactive: all assays above

O=C(O)/C=C/c1ccccc1
inactive: all assays above

Cc1cccc(Nc2ccncc2S(=O)(=O)NC(=O)NC(C)C)c1
inactive: all assays above

CCCO
inactive: all assays above

CCCCOC(=O)C(C)OC(=O)CCC (stereo not given)
inactive: all assays above

CC1CCC(C(C)(C)S)C(=O)C1 (stereo not given)
inactive: all assays above
